Data as given in PubChem BioAssay (Tox21).
“And” between values parts separate entries of the source, which are not always exact repeats. Equal values may be shown once. Results filed as inconclusive are left out. A structure can be active in one record and inactive in another. The source made the active and inactive calls. Unless noted, calls follow the shape of the dose curve; as a rule, active = well fitted curve in the direction sought with a large enough effect in the repeat runs; inconclusive = weak or mixed curves; inactive = no such curve, though single readings can be large; an effect the other way counts as inactive or inconclusive.

Legend:
[1] = qHTS assay for small molecules that induce genotoxicity in human embryonic kidney cells expressing luciferase-tagged ATAD5 (AID 651632); also: nearly all actives have a fitted effect of over 15% in size; also: potency is read from the fitted curve at half-maximal effect
In short: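 Quantitative HTS in HEK293T expressing luciferase-tagged ATAD5, whose levels rise upon DNA damage. Exposure ran 16 hr at 37C and 5% CO2, with luminescence read 30 min after Amplite addition at room temperature.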

[2] = qHTS assay for small molecules that induce genotoxicity in human embryonic kidney cells expressing luciferase-tagged ATAD5 - cell viability (AID 651634; calls by dose curve; also: nearly all actives have a fitted effect of over 25% in size; also: potency is read from the fitted curve at half-maximal effect)
In short: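 After 15.5 hr incubation with compound at 37C, 5% CO2, HEK293T ATAD5-luciferase cells received CellTiter-Fluor reagent; fluorescence intensity was quantified following 30 min at 37C.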

[3] = qHTS assay for small molecule disruptors of the mitochondrial membrane potential - cell viability (AID 720634; calls by dose curve; also: nearly all actives have a fitted effect of over 20% in size; also: potency is read from the fitted curve at half-maximal effect)
In short: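 ATP-based luminescent viability readout (CellTiter-Glo, 30 min, room temperature) in HepG2 cells multiplexed with the m-MPI membrane potential dye; compound exposure lasted 1 hr at 37 C.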

[4] = qHTS assay to test for compound auto fluorescence at 535 nm (green) in HepG2 cells (AID 720675)
[5] = qHTS assay to test for compound auto fluorescence at 590 nm (red) in HEK293 cells (AID 720679)
In short: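 Red autofluorescence, HEK293 cells: 2,000 cells/well; attach 4-5 hr 37C; add 23 nL cpd or DMSO; incubate o/n 37C 5% CO2; read Ex540/Em590; Rose Bengal sodium reference.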

[6] = qHTS assay to test for compound auto fluorescence at 535 nm (green) in HEK293 cells (AID 720680)
[7] = qHTS assay to test for compound auto fluorescence at 590 nm (red) in HepG2 cell free culture (AID 720684)
In short: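 Rose Bengal sodium served as the reference for red signal. Test compounds were dispensed into serum-containing MEM (10% FBS) without cells, and plates were read at 540/590 nm.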

[8] = qHTS assay to test for compound auto fluorescence at 460 nm (blue) in HepG2 cell free culture (AID 720685)
In short: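 Cell-free plates of MEM plus 10% FBS received 23 nL compound or DMSO vehicle; blue-channel (405/460 nm) intensity scored against triamterene as reference fluorophore.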

[9] = qHTS assay to test for compound auto fluorescence at 535 nm (green) in HepG2 cell free culture (AID 720686)
[10] = qHTS assay to identify small molecule antagonists of the glucocorticoid receptor (GR) signaling pathway - cell viability counter screen (AID 720693); also: nearly all actives have a fitted effect of over 55% in size; also: potency is read from the fitted curve at half-maximal effect
[11] = qHTS assay to identify small molecule antagonists of the androgen receptor (AR) signaling pathway using the MDA cell line - cell viability counter screen (AID 743041; also: nearly all actives have a fitted effect of over 45% in size; also: potency is read from the fitted curve at half-maximal effect)
In short: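 Cytotoxicity counter screen: MDA-kb2 AR-luc cells, compound + R1881, 16 h, 37C, 0% CO2; CellTiter-Fluor added at 15.5 h, fluorescence read after 30 min.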

[12] = qHTS assay to identify small molecule antagonists of the thyroid receptor (TR) signaling pathway - cell viability counter screen (AID 743064); also: nearly all actives have a fitted effect of over 50% in size; also: potency is read from the fitted curve at half-maximal effect
In short: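 Fluorescence from CellTiter-Fluor, added after 23.5 h exposure at 37 °C, reported viability of GH3.TRE-Luc cells co-treated with compound and 1 nM T3. Measured in the same wells as the luciferase TR readout.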

[13] = qHTS assay to identify small molecule antagonists of the thyroid receptor (TR) signaling pathway (AID 743065); also: nearly all actives have a fitted effect of over 55% in size; also: potency is read from the fitted curve at half-maximal effect
In short: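 GH3.TRE-Luc rat pituitary cells (two TREs driving luciferase) were dosed with compound, then stimulated with 1 nM T3 (final) for 23.5 h at 37 C. ONE-Glo luminescence was the read-out, with CellTiter-Fluor fluorescence as the cytotoxicity counter-screen.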

[14] = system: thyroid hormone receptor (rat, GH3 cells); assay: qHTS assay to identify small molecule agonists of the thyroid receptor (TR) signaling pathway (AID 743066; calls by dose curve)
[15] = qHTS assay to identify small molecule antagonists of the estrogen receptor alpha (ER-alpha) signaling pathway - cell viability counter screen (AID 743074; calls by dose curve;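 also: HEK293 cells carrying ER-alpha-UAS-bla reporter stimulated with 17beta-estradiol; nearly all actives have a fitted effect of over 45% in size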; also: potency is read from the fitted curve at half-maximal effect)
[16] = qHTS assay to identify small molecule antagonists of the estrogen receptor alpha (ER-alpha) signaling pathway using the BG1 cell line - cell viability counter screen (AID 743081);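 also: compound given together with 17beta-estradiol as the ER stimulus; series mostly up to about 70 µM; nearly all actives have a fitted effect of over 45% in size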
Aromatase (Homo sapiens) = Aromatase (Homo sapiens) (UniProt P11511); assay: qHTS assay to identify aromatase inhibitors (AID 743083); also: nearly all actives have a fitted effect of over 55% in size; also: potency is read from the fitted curve at half-maximal effect
[17] = qHTS assay to identify aromatase inhibitors - cell viability counter screen (AID 743084);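 also: cells stimulated with testosterone during compound exposure; nearly all actives have a fitted effect of over 55% in size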; also: potency is read from the fitted curve at half-maximal effect
[18] = qHTS assay to identify small molecule that activate the aryl hydrocarbon receptor (AhR) signaling pathway - cell viability counter screen (AID 743086); also: nearly all actives have a fitted effect of over 45% in size; also: potency is read from the fitted curve at half-maximal effect
In short: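 HepG2-AhR-luc (HG2L7.5c1) cells, 4000/well, treated 24 h at 37 C with compound; viability measured as CellTiter-Fluor fluorescence after 30 min in the same wells as the luciferase read.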

[19] = qHTS assay to identify small molecule phospholipidosis (PLD) inducers (AID 1259344; active = well fitted curve in the direction sought with a large enough effect; an effect the other way counts as inactive or inconclusive)
In short: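 Read-out is LipidTOX Red fluorescence (ex 595/em 615) imaged in HepG2 cells after 24 h compound exposure at 37 C, with Hoechst nuclear counterstain (ex 352/em 461) allowing per-cell normalisation.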
% is scaled to controls: 0 for no effect and ±100 for the full control effect.

Sequence of Aromatase (Homo sapiens) (P11511 whole entry, looked up): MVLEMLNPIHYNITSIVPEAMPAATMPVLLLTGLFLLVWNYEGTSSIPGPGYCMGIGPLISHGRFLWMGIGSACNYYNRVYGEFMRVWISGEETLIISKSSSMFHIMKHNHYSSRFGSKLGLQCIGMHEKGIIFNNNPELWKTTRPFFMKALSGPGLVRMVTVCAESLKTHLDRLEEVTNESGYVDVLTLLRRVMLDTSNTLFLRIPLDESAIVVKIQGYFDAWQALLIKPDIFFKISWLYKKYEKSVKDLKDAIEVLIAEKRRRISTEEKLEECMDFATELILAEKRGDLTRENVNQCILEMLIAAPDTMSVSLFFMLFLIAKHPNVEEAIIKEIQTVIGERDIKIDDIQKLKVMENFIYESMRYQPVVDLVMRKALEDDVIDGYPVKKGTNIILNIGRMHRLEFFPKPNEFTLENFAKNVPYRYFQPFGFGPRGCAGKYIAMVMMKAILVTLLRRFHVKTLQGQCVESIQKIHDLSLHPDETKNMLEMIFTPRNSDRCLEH

CCNC1(c2cccs2)CCCCC1=O (stereo not given)
inactive: Potency [1] | Potency [2] | Potency [3] | Potency [4] | outcome [5] | Potency [6] | outcome [7] | Potency [8] | Potency [9] | Potency [10] | Potency [11] | Potency [12] | Potency [13] | Potency [14] | Potency [15] | Potency [16] | Potency (Aromatase (Homo sapiens)) | Potency [17] | Potency [18] | Potency [19]

CCCSc1cc(OC)c(CCN)cc1OC
inactive: Potency [3] | Potency [4] | outcome [5] | Potency [6] | outcome [7] | Potency [8] | Potency [9] | Potency [10] | Potency [15] | Potency [19]
active: Potency [12] 29 µM | Potency [13] 32.5 µM | Potency (Aromatase (Homo sapiens)) 32.5 µM | Potency [18] 32.5 µM

Oc1cc[c]([Hg][Cl])cc1
21.3 µM (active) and inactive: Potency [15]
inactive: Potency [4] | outcome [5] | Potency [6] | outcome [7] | Potency [8] | Potency [9] | Potency [16] | Potency [19]
active: Potency [1] 4.22 µM and 8.41 µM | Potency [2] 11.9 µM and 13.3 µM | Potency [3] 16.8 µM | Potency [10] 6.74 µM and 19 µM | Potency [11] 11.9 µM and 13.3 µM | Potency [12] 596 nM and 841 nM | Potency [13] 422 nM and 531 nM | Potency (Aromatase (Homo sapiens)) 6.68 µM and 13.3 µM | Potency [17] 6.68 µM and 11.9 µM | Potency [18] 13.3 µM

CC(=O)[C@@]1(O)CC[C@H]2[C@@H]3CCC4=CC(=O)CC[C@]4(C)C3(F)[C@@H](O)C[C@@]21C (stereo not given in full)
inactive: Potency [1] | Potency [2] | Potency [3] | Potency [4] | outcome [5] | Potency [6] | outcome [7] | Potency [8] | Potency [9] | Potency [10] | Potency [11] | Potency [12] | Potency [13] | Potency [14] | Potency [15] | Potency [16] | Potency (Aromatase (Homo sapiens)) | Potency [17] | Potency [18] | Potency [19]

O=C(O)CCCO
inactive: Potency [1] | Potency [2] | Potency [3] | Potency [4] | outcome [5] | Potency [6] | outcome [7] | Potency [8] | Potency [9] | Potency [10] | Potency [11] | Potency [12] | Potency [13] | Potency [14] | Potency [15] | Potency [16] | Potency (Aromatase (Homo sapiens)) | Potency [17] | Potency [18] | Potency [19]

C=C[C@H]1CN2CC[C@H]1C[C@H]2[C@H](OC(=O)OCC)c1ccnc2ccc(OC)cc12
inactive: Potency [1] | Potency [2] | Potency [3] | Potency [4] | outcome [5] | Potency [6] | outcome [7] | Potency [8] | Potency [9] | Potency [10] | Potency [11] | Potency [13] | Potency [14] | Potency [16] | Potency (Aromatase (Homo sapiens)) | Potency [17] | Potency [18] | Potency [19]

O=C1C[C@@H]2OCC=C3CN4CC[C@]56c7ccccc7N1[C@H]5[C@H]2[C@H]3C[C@H]46 (tested in a mixture with another compound)
inactive: Potency [2] | Potency [3] | Potency [4] | outcome [5] | Potency [6] | outcome [7] | Potency [8] | Potency [9] | Potency [10] | Potency [11] | Potency [12] | Potency [13] | Potency [14] | Potency [15] | Potency [16] | Potency (Aromatase (Homo sapiens)) | Potency [17] | Potency [18] | Potency [19]

O=C(NC(=O)c1c(F)cccc1F)Nc1ccc(Cl)c(Oc2ncc(C(F)(F)F)cc2Cl)c1
inactive: Potency [1] | Potency [2] | Potency [3] | Potency [4] | outcome [5] | Potency [6] | outcome [7] | Potency [8] | Potency [9] | Potency [10] | Potency [11] | Potency [13] | Potency [14] | Potency [15] | Potency [16] | Potency (Aromatase (Homo sapiens)) | Potency [17] | Potency [18] | Potency [19]

CCc1cc(OC)c(C[C@@H](C)N)cc1OC
inactive: Potency [1] | Potency [2] | Potency [3] | Potency [4] | outcome [5] | Potency [6] | outcome [7] | Potency [8] | Potency [9] | Potency [10] | Potency [14] | Potency [15] | Potency (Aromatase (Homo sapiens)) | Potency [17] | Potency [19]
active: Potency [13] 56.7 µM

Cc1cc(C)cc(C(=O)OC2C[C@H]3CC[C@@H](C2)N3C)c1 (stereo not given in full)
inactive: Potency [1] | Potency [2] | Potency [3] | Potency [4] | outcome [5] | Potency [6] | outcome [7] | Potency [8] | Potency [9] | Potency [10] | Potency [11] | Potency [14] | Potency [15] | Potency [16] | Potency (Aromatase (Homo sapiens)) | Potency [17] | Potency [19]
active: Potency [13] 18.8 µM

CN[C@]1(c2ccccc2Cl)CCCCC1=O
inactive: Potency [1] | Potency [2] | Potency [3] | Potency [4] | outcome [5] | Potency [6] | outcome [7] | Potency [8] | Potency [9] | Potency [10] | Potency [11] | Potency [12] | Potency [13] | Potency [14] | Potency [16] | Potency (Aromatase (Homo sapiens)) | Potency [17] | Potency [18] | Potency [19]

CCC/C=C/C=C/C(=O)O[C@H]1/C(=C/C(=O)OC)C[C@H]2C[C@H]([C@@H](C)O)OC(=O)C[C@H](O)C[C@@H]3C[C@H](OC(C)=O)C(C)(C)[C@](O)(C[C@@H]4C/C(=C/C(=O)OC)C[C@H](/C=C/C(C)(C)[C@]1(O)O2)O4)O3
active: Potency [1] 4.7 nM | Potency [12] 10.6 µM | Potency [13] 9.44 µM
inactive: Potency [2] | Potency [3] | Potency [4] | outcome [5] | Potency [6] | outcome [7] | Potency [8] | Potency [9] | Potency [10] | Potency [11] | Potency [14] | Potency [16] | Potency (Aromatase (Homo sapiens)) | Potency [17] | Potency [18] | Potency [19]

CNC(C)Cc1ccccc1 (stereo not given)
inactive: Potency [1] | Potency [2] | Potency [3] | Potency [4] | outcome [5] | Potency [6] | outcome [7] | Potency [8] | Potency [9] | Potency [10] | Potency [11] | Potency [13] | Potency [14] | Potency [15] | Potency [16] | Potency (Aromatase (Homo sapiens)) | Potency [17] | Potency [18] | Potency [19]

C[C@@H]1[C@@H]2Cc3ccc(O)cc3[C@@]1(C)CCN2CC1CC1
inactive: Potency [1] | Potency [2] | Potency [3] | Potency [4] | outcome [5] | Potency [6] | outcome [7] | Potency [8] | Potency [9] | Potency [10] | Potency [11] | Potency [12] | Potency [13] | Potency [14] | Potency [15] | Potency [16] | Potency (Aromatase (Homo sapiens)) | Potency [17] | Potency [18] | PLD induction [19] 5.17% [at 7.66 µM]
